PubChem BioAssay (EPA / NIEHS)
Several values for one entry are separate records, joined by “and”; a condition that tells them apart may be missing. Equal entries are not always repeated. Some structures have more than one record in an assay (separate samples or runs), and their calls can disagree. Activity calls are given as the source filed them. How the source made its calls: active means hit-call score of the fitted dose curve at least 0.9, where 1 is the maximum; inactive means score below 0.9.

Tests used:
[1] = BSK_hDFCGF_SRB: Viability Assessment in the BioMAP Diversity Plus: hDFCGF Assay (AID 2283061); conditions: primary human foreskin fibroblasts;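 further: cells exposed to compound for 24 h before the read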
Procedure, shortened: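 Human foreskin fibroblasts in 96-well plates were treated 24 h. Total protein was measured by 0.1% SRB staining after 10% TCA fixation, read at 560 nm. Data were fitted bidirectionally against DMSO.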

[2] = read-out: TIMP metallopeptidase inhibitor 1 (TIMP1), TIMP1 (gene 7076); experiment: BSK_hDFCGF_TIMP1: BioMAP Diversity Plus: hDFCGF Assay for TIMP metallopeptidase inhibitor 1 (TIMP1) Biomarker Activity (AID 2283062); conditions: primary human foreskin fibroblasts; actives raise or lower the signal
Procedure, shortened: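 Human foreskin fibroblast primary cultures dosed for 24 h; secreted/surface TIMP-1 quantified by ELISA. Bidirectional curve fitting against DMSO baseline; cytotoxicity tracked in parallel cultures by SRB total-protein staining.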

[3] = read-out: Monokine induced gamma interferon (MIG), CXCL9 (gene 4283); experiment: BSK_hDFCGF_MIG: BioMAP Diversity Plus: hDFCGF Assay for Monokine induced gamma interferon (MIG) Biomarker Activity (AID 2283063); conditions: primary human foreskin fibroblasts; actives raise or lower the signal
Procedure, shortened: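 MIG/CXCL9 measured by ELISA 24 h after dosing primary human skin fibroblasts. Activity fitted in both directions against DMSO controls. Cytotoxicity was checked in parallel cultures by SRB staining read at 560 nm.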

[4] = read-out: Matrix Metallopeptidase 1 (MMP1), MMP1 (gene 4312); experiment: BSK_hDFCGF_MMP1: BioMAP Diversity Plus: hDFCGF Assay for Matrix Metallopeptidase 1 (MMP1) Biomarker Activity (AID 2283064); conditions: primary human foreskin fibroblasts; actives raise or lower the signal
Procedure, shortened: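 Primary human foreskin fibroblasts exposed to chemicals for 24 h; MMP1 measured by ELISA. Cytotoxicity tracked by SRB staining in parallel cultures; bidirectional fit relative to DMSO.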

[5] = read-out: Vascular cell adhesion molecule 1 (VCAM1), VCAM1 (gene 7412); experiment: BSK_hDFCGF_VCAM1: BioMAP Diversity Plus: hDFCGF Assay for Vascular cell adhesion molecule 1 (VCAM1) Biomarker Activity (AID 2283065); conditions: primary human foreskin fibroblasts; actives raise or lower the signal;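 on AC50: VCAM-1 protein level quantified by ELISA after 24 h chemical exposure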
Procedure, shortened: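 Human foreskin fibroblast primary cells dosed with chemical, VCAM-1 measured by ELISA at 24 h. Bidirectional curve fitting relative to DMSO as negative control/baseline.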

[6] = read-out: Intercellular Adhesion Molecule 1 (ICAM1), ICAM1 (gene 3383); experiment: BSK_KF3CT_ICAM1: BioMAP Diversity Plus: KF3CT Assay for Intercellular Adhesion Molecule 1 (ICAM1) Biomarker Activity (AID 2283067); conditions: primary human keratinocytes with fibroblasts; actives raise or lower the signal
Procedure, shortened: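 Human keratinocyte–foreskin fibroblast co-culture was treated for 24 h. Cell-surface ICAM-1 was quantified by ELISA, fitted bidirectionally relative to DMSO. Cytotoxicity was checked in parallel cultures by SRB total-protein staining.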

[7] = read-out: Interferon-gamma inducible Protein 10 (IP10), CXCL10 (gene 3627); experiment: BSK_KF3CT_IP10: BioMAP Diversity Plus: KF3CT Assay for Interferon-gamma inducible Protein 10 (IP10) Biomarker Activity (AID 2283068); conditions: primary human keratinocytes with fibroblasts; actives raise or lower the signal
Procedure, shortened: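 KF3CT co-culture (keratinocytes + foreskin fibroblasts), 24 h compound, IP-10 by ELISA; bidirectional fit vs DMSO baseline.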

[8] = BSK_KF3CT_SRB: Viability Assessment in the BioMAP Diversity Plus: KF3CT Assay (AID 2283069); conditions: primary human keratinocytes with fibroblasts;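 further: total protein by sulforhodamine B staining as a cytotoxicity measure; read 24 h after compound addition; fitted for both signal gain and loss against DMSO baseline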
Procedure, shortened: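 Human keratinocyte and foreskin fibroblast co-culture exposed to chemical for 24 h. Total protein measured in parallel cultures by 0.1% sulforhodamine B staining after 10% TCA fixation, read at 560 nm; bidirectional fit relative to DMSO.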

[9] = read-out: Interleukin-1 alpha (IL1a), IL1A (gene 3552); experiment: BSK_KF3CT_IL1a: BioMAP Diversity Plus: KF3CT Assay for Interleukin-1 alpha (IL1a) Biomarker Activity (AID 2283070); conditions: primary human keratinocytes with fibroblasts; actives raise or lower the signal
Procedure, shortened: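 Primary human keratinocyte plus foreskin fibroblast co-culture, dosed and measured at 24 h in 96-well plates. IL-1a level quantified by ELISA; bidirectional fit relative to DMSO.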

[10] = read-out: TIMP metallopeptidase inhibitor 2 (TIMP2), TIMP2 (gene 7077); experiment: BSK_KF3CT_TIMP2: BioMAP Diversity Plus: KF3CT Assay for TIMP metallopeptidase inhibitor 2 (TIMP2) Biomarker Activity (AID 2283071); conditions: primary human keratinocytes with fibroblasts; actives raise or lower the signal
Procedure, shortened: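 Human primary keratinocyte/foreskin fibroblast co-culture dosed with chemical and sampled at 24 h. TIMP-2 levels quantified by ELISA; bidirectional fitting against DMSO negative control as baseline.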

[11] = read-out: Transforming growth factor beta 1 (TGFb1), TGFB1 (gene 7040); experiment: BSK_KF3CT_TGFb1: BioMAP Diversity Plus: KF3CT Assay for Transforming growth factor beta 1 (TGFb1) Biomarker Activity (AID 2283072); conditions: primary human keratinocytes with fibroblasts; actives raise or lower the signal
Procedure, shortened: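 Human keratinocyte plus foreskin fibroblast primary co-culture, dosed with chemical for 24 h. TGF-b1 quantified by ELISA. Activity fitted bidirectionally against DMSO negative control as baseline.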

[12] = read-out: C-C motif chemokine 2 (Homo sapiens) (UniProt P13500); experiment: BSK_KF3CT_MCP1: BioMAP Diversity Plus: KF3CT Assay for Monocyte Chemoattractant Protein 1 (MCP1/CCL2) Biomarker Activity (AID 2283073); conditions: primary human keratinocytes with fibroblasts; actives raise or lower the signal
Procedure, shortened: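 Human keratinocyte–foreskin fibroblast co-culture; MCP-1 measured by ELISA 24 h after dosing. Bidirectional fit vs DMSO; cytotoxicity tracked by SRB total protein in parallel cultures.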

[13] = read-out: Matrix Metallopeptidase 9 (MMP9), MMP9 (gene 4318); experiment: BSK_KF3CT_MMP9: BioMAP Diversity Plus: KF3CT Assay for Matrix Metallopeptidase 9 (MMP9) Biomarker Activity (AID 2283074); conditions: primary human keratinocytes with fibroblasts; actives raise or lower the signal;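 on AC50: MMP9 protein level quantified by ELISA in the co-culture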
Procedure, shortened: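 Human keratinocyte and foreskin fibroblast co-culture exposed to chemicals for 24 h; MMP9 biomarker measured by ELISA, bidirectional fitting relative to DMSO; cytotoxicity tracked by SRB total protein staining in parallel cultures.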

[14] = read-out: urokinase plasminogen activator (uPA), PLAU (gene 5328); experiment: BSK_KF3CT_uPA: BioMAP Diversity Plus: KF3CT Assay for urokinase plasminogen activator (uPA) Biomarker Activity (AID 2283075); conditions: primary human keratinocytes with fibroblasts; actives raise or lower the signal
Procedure, shortened: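 Primary human keratinocyte/foreskin fibroblast co-culture exposed to chemical; uPA measured by ELISA at 24 h. Bidirectional fit versus DMSO, with parallel SRB total-protein staining for cytotoxicity.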

CD40, CD40 (gene 958) = experiment: BSK_LPS_CD40: BioMAP Diversity Plus: LPS Assay for CD40 Biomarker Activity (AID 2283076); conditions: primary human HUVEC with PBMC; actives raise or lower the signal
Procedure, shortened: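 HUVEC plus PBMC co-culture stimulated with LPS; CD40 quantified by ELISA 24 h after compound dosing. Fitting was bidirectional relative to DMSO. SRB staining of parallel cultures flagged overt cytotoxicity.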

[15] = read-out: E-selectin (Homo sapiens) (UniProt P16581); experiment: BSK_LPS_Eselectin: BioMAP Diversity Plus: LPS Assay for Eselectin Biomarker Activity (AID 2283077); conditions: primary human HUVEC with PBMC; actives raise or lower the signal
Procedure, shortened: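 Human umbilical vein endothelial cells co-cultured with PBMC under LPS stimulation; cell-surface E-selectin measured by ELISA 24 h after dosing. Change in either direction versus DMSO, with SRB total-protein staining in parallel cultures for cytotoxicity.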

[16] = read-out: Interleukin-8 (IL8), CXCL8 (gene 3576); experiment: BSK_LPS_IL8: BioMAP Diversity Plus: LPS Assay for Interleukin-8 (IL8) Biomarker Activity (AID 2283078); conditions: primary human HUVEC with PBMC; actives raise or lower the signal
Procedure, shortened: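 Human umbilical vein endothelial cells co-cultured with PBMC, LPS-stimulated, exposed to compound for 24 h. IL-8 quantified by ELISA; fitted in both directions against DMSO, with SRB total-protein staining of parallel cultures for cytotoxicity.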

[17] = BSK_LPS_SRB: Viability Assessment in the BioMAP Diversity Plus: LPS Assay (AID 2283079); conditions: primary human HUVEC with PBMC;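 further: total protein by sulforhodamine B absorbance as a cytotoxicity measure; measured one day after compound addition; fitted in both directions against DMSO so loss or gain of signal counts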
Procedure, shortened: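 Co-culture of human umbilical vein endothelial cells and PBMC, read 24 h after dosing. Total protein by 0.1% SRB staining after 10% TCA fixation, absorbance at 560 nm; bidirectional fit against DMSO.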

[18] = read-out: Interleukin-1 alpha (IL1a), IL1A (gene 3552); experiment: BSK_LPS_IL1a: BioMAP Diversity Plus: LPS Assay for Interleukin-1 alpha (IL1a) Biomarker Activity (AID 2283080); conditions: primary human HUVEC with PBMC; actives raise or lower the signal
Procedure, shortened: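 Human umbilical vein endothelial cells co-cultured with PBMC and stimulated with LPS; IL-1a measured by ELISA 24 h after dosing. Bidirectional fitting against DMSO; cytotoxicity checked by SRB staining in parallel cultures.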

[19] = read-out: Plasminogen activator inhibitor-1 (PAI1), SERPINE1 (gene 5054); experiment: BSK_hDFCGF_PAI1: BioMAP Diversity Plus: hDFCGF Assay for Plasminogen activator inhibitor-1 (PAI1) Biomarker Activity (AID 2283066); conditions: primary human foreskin fibroblasts; actives raise or lower the signal
Procedure, shortened: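 Human foreskin fibroblasts in the hDFCGF system were dosed with compound for 24 h; PAI-1 was quantified by ELISA. Bidirectional curve fitting used DMSO as negative control and baseline.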

Measured: AC50

Chain of E-selectin (Homo sapiens) (P16581 whole entry, looked up): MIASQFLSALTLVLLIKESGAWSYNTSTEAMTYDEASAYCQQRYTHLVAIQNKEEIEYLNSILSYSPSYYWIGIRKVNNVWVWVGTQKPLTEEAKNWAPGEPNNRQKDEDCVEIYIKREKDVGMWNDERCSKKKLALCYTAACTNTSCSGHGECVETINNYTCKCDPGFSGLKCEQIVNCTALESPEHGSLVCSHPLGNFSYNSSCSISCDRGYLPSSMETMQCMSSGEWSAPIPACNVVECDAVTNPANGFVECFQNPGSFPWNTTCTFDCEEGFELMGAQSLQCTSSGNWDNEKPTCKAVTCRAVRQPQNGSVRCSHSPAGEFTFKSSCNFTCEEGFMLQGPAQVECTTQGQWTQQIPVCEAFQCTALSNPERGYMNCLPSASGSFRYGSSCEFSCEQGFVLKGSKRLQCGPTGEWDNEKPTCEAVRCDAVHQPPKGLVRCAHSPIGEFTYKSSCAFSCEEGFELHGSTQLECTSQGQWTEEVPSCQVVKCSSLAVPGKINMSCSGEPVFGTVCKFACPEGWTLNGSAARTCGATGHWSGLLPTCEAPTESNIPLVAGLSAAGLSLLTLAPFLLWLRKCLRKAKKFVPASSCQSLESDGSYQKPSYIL

Oc1ccccc1-c1ccccc1
not listed: [19]
inactive: all other assays above

CON(C)C(=O)Nc1ccc(Cl)c(Cl)c1
not listed: [19]
inactive: all other assays above

CO/C=C(/C(=O)OC)c1ccccc1Oc1cc(Oc2ccccc2C#N)ncn1
active: [13] 2.7 µM | CD40, CD40 (gene 958) 19.9 µM and 10 µM and 12.9 µM | [15] 10.9 µM and 5.78 µM and 5.72 µM
inactive: [1] | [2] | [3] | [4] | [5] | [19] | [6] | [7] | [8] | [9] | [10] | [11] | [12] | [13] | [14] | CD40, CD40 (gene 958) | [15] | [18]

COP(=S)(OC)Oc1nc(Cl)c(Cl)cc1Cl
active: [3] 14.9 µM | [5] 5.76 µM | [15] 32.5 µM | [18] 27 µM
not listed: [19]
inactive: all other assays above

COc1nc(NC(C)C)nc(NC(C)C)n1
inactive: all assays above

O=C(O)c1nc(Cl)ccc1Cl
active: [7] 0.147 µM | [9] 0.148 µM
inactive: [2] | [3] | [4] | [5] | [6] | [7] | [8] | [9] | [10] | [11] | [12] | [13] | [14] | CD40, CD40 (gene 958) | [15] | [16] | [17] | [18]

Cc1ccc(-c2c(Cl)nc(C#N)n2S(=O)(=O)N(C)C)cc1
active: [2] 18.3 µM | [5] 4.39 µM | [8] 11.3 µM | [13] 6.7 µM | CD40, CD40 (gene 958) 14.9 µM | [15] 39.2 µM | [16] 27.6 µM | [17] 26 µM
not listed: [1]
inactive: all other assays above

COc1cnc(OC)n2nc(NS(=O)(=O)c3c(OCC(F)F)cccc3C(F)(F)F)nc12
inactive: [1] | [2] | [3] | [4] | [5] | [6] | [7] | [8] | [9] | [10] | [11] | [12] | [13] | [14] | CD40, CD40 (gene 958) | [15] | [16] | [17] | [18]
active: [2] 20 µM | [7] 34.2 µM | [14] 29.6 µM | [16] 0.0793 µM

CNC(=O)ON=CC(C)(C)SC
active: [7] 0.428 µM | [9] 1.34 µM
not listed: [1]
inactive: all other assays above

CCCN(CCC)c1c([N+](=O)[O-])cc(S(N)(=O)=O)cc1[N+](=O)[O-]
active: [2] 33.5 µM and 34 µM | [3] 32 µM and 34.1 µM | [4] 33.6 µM and 348 nM | [5] 32.7 µM and 35.6 µM | [8] 34.6 µM | [10] 34.6 µM | [11] 34.4 µM | [13] 32.8 µM | CD40, CD40 (gene 958) 33.6 µM [middle of 4 runs] | [15] 36.9 µM and 32.6 µM and 36.7 µM | [16] 33.1 µM [middle of 4 runs] | [17] 31.8 µM [middle of 4 runs] | [18] 33.5 µM [middle of 4 runs]
inactive: [2] | [3] | [4] | [5] | [6] | [7] | [8] | [9] | [10] | [11] | [13] | [14] | [15]
